Screens from PubChem BioAssay.
Only some compounds are listed: those with a hit (about 5.2% of all), similar ones and a draw of the others.
Vif imaging = blocks HIV Vif function; HEK293T cells, Vif self-association by quenched fluorescence, imaging, 24 h; inhibition, % at 7.49 µM; hit rate 0.35% among 340,000; in the data active = inhibition above about 50%, passing the limit was not always enough; inconclusive = no clear call, values can overlap the other calls; inactive = below about 31%
SMARCA2 act = SMARCA2 function activation, primary screen; MG213 cells, MMTV-luciferase reporter, dexamethasone, overnight; activation, % at 9.1 µM; hit rate 1% among 370,000; in the data active = activation above about 7.8%;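 also: 0% = vehicle wells and 100% = reference activator wells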
NR3A LBD binder = NR3A (human) ligand-binding domain modulation; hit rate 2.5% among 340,000; NR3A LBD differential scanning fluorimetry, Tm shift; 0% = protein alone, 100% = glycine-bound protein; Tm shift relative to glycine control, % at 25 µM;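 active = melting temperature shift of at least 10% of the positive control shift, at one fixed dose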
SKN-1 inh = blocks SKN-1 activity in C. elegans; hit rate 0.49% among 360,000; C. elegans VP596 Pgst-4::GFP/RFP ratio, acrylamide-induced, 24 h; inhibition, % at 21.8 µM; AID 624304;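 active = interference check ratio from 0.5 to 1.5 plus GFP to RFP signal ratio inhibition reaching or exceeding a fixed threshold, cut at about 30% in these data, passing the limit was not always enough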
NadD block = NadD (S. aureus) enzyme inhibition. inhibition, % at 20 µM. hit rate 0.78% among 360,000. purified NadD enzyme, colorimetric absorbance read-out; in the data active = inhibition above about 26%
esBAF inh = SWI/SNF esBAF complex inhibition; hit rate 2% among 350,000; mouse ES cells, Bmi1-luciferase knock-in reporter, 24 h; 100% = twice the neutral-well signal; AID 602393; reporter increase, % at 12.5 µM; in the data active = activation above about 40%; inconclusive = no clear call, values can overlap the other calls;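 also: 0% = median of the plate's neutral control wells and 100% = double that signal; a rise in the Bmi1 reporter signal indicates esBAF inhibition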
Numbers without * were called inactive; u = inconclusive; x = no result given.

SMILES	Vif imaging	SMARCA2 act	NR3A LBD binder	SKN-1 inh	NadD block	esBAF inh
CCn1c(/C=C/c2ccc(F)cc2)nc2ccccc2c1=O	60*	-2	-1	2	2	-7
CCCCN1C(C)=CC(=C2C(=O)c3ccccc3C2=O)C=C1C	0	3	1	38*	2	x
O=C(O)c1[nH]c2ccccc2c1C(c1cc(Br)ccc1O)c1c(C(=O)O)[nH]c2ccccc12	22	-2	11*	-16	12	-5
CO[C@H]1CN(C)C(=O)c2cc(NS(=O)(=O)c3ccc(C)cc3)ccc2OC[C@H](C)N(C)C[C@H]1C	x	x	x	x	x	-3
CCCCCOc1ccc(CSc2ncn[nH]2)cc1	-5	1	-19	2	-2	47*
O=C1/C(=C/c2ccccc2)SC(=S)N1CCCC(=O)N1CCCCC1CCO (stereo not given)	-1	-1	-1	3	-7	-4
CCC(=O)NC1=C(NC(C)c2ccccc2)C(=O)c2ccccc2C1=O (stereo not given)	-1	0	1	1	-1	-8
COc1ccc(NC(=O)C[C@H]2CC[C@H]3[C@@H](COc4ccc(NC(C)=O)cc4C(=O)N3C)O2)cc1	x	x	x	x	x	-4
CCN(CC)Cc1c(C(=O)N/N=C/c2cccc(OCc3cccc(Cl)c3)c2)nnn1-c1nonc1N	-2	1	12*	-6	9	6
CCOC(=O)c1c(NC(=O)CSc2nnc(-c3ccc(OC)cc3)o2)sc2c1CCC2	-4	-1	0	12	-3	4
OC(CNC1CCCC1)COc1ccc(-c2ccccc2)cc1 (stereo not given)	-2	0	-2	43*	-6	x
COC(=O)c1cc(NC(=O)CSc2nncn2C)cc(C(=O)OC)c1	18	0	11*	8	-7	-2
COCCCn1c(N)c(-c2nc3ccccc3n2C)c2nc3ccccc3nc21	2	-2	-12	8	-5	x
COc1ccc(NC(C)=O)c([N+](=O)[O-])c1[N+](=O)[O-]	-1	2	14*	-15	-5	x
CCCCCCOc1ccc(OCC(O)CN2C(=O)NC(C)(C)C2=O)cc1 (stereo not given)	-4	0	14*	-7	-6	46*
Cc1nc2c(sc(=S)n2Cc2ccco2)c(=O)n1CC(=O)Nc1cc(F)ccc1F	-9	-1	6	6	3	1
COc1ccccc1/C=N/NC(=O)c1nnn(-c2nonc2N)c1CN(C)c1ccccc1	0	0	4	-12	17	-2
CCCc1c(C(=O)N/N=C/C(C)=C/c2ccccc2)nnn1-c1nonc1N	0	0	34*	5	15	32
CN(C)C(=O)CN1C(=O)NC2(CCc3ccccc32)C1=O (stereo not given)	-9	-2	1	37*	-4	2
O=C(N/N=C/c1ccc(Br)cc1)c1ccc(Br)o1	4	3	19*	9	0	x
CC1CCN(C(=O)COC(=O)c2c[nH]c3ccccc23)CC1	-1	1	0	8	1	57*
COc1cc(NC(=O)c2c(OC)cccc2OC)ccc1NC(=O)c1cc2ccccc2o1	-9	3	-2	2	0	u
COC(=O)c1sccc1N/N=C/c1ccc(OC)c(OC)c1OC	-13	4	-4	5	-6	52*
O=C(/C=C/Nc1ccc(Nc2ccccc2)cc1)c1cccs1	x	2	0	2	7	x
COc1ccc(NS(=O)(=O)c2ccc3c(c2)n(C)c(=O)n3C)cc1	4	3	-3	37*	3	-2
SMILES	Vif imaging	SMARCA2 act	NR3A LBD binder	SKN-1 inh	NadD block	esBAF inh
Oc1ccc(-c2nc(-c3ccc(F)cc3)c(-c3ccncc3)[nH]2)cc1	u	-7	-5	-10	-3	-2
COc1ccc(NC(=S)Nc2ccc(C)c(Cl)c2)cc1OC	-4	-1	13*	-3	-1	1
COc1ccc(-c2nc3ccccn3c2NCc2ccc3c(c2)OCO3)cc1	-5	3	1	26	1	11
O=C(CCNc1ccccc1)c1ccc2c(c1)OCO2	-1	-2	-1	-6	-2	92*
C[C@H]1CN([C@@H](C)CO)C(=O)Cc2cc(NC(=O)Cc3cn(C)c4ccccc34)ccc2O[C@H]1CN(C)Cc1ccc(C(=O)O)cc1	x	x	x	x	x	4
CN1CCN(C(=O)C[C@@H]2CC[C@@H]3[C@H](COC[C@H](O)CN3S(=O)(=O)c3cccc(Cl)c3)O2)CC1	x	x	x	x	x	-1
O=C(N/N=C/c1cccs1)c1ccc(NC(=O)c2ccccc2Cl)cc1	-2	-4	18*	4	7	x
O=c1[nH][nH]c2c([N+](=O)[O-])ccc(F)c12	x	0	x	x	x	x
CCOC(=O)c1sc(Nc2ccc(Br)cc2)nc1C	2	2	14*	22	-8	x
CCC(=O)Nc1ccc2c(c1)OC[C@H](C)N(Cc1ccccn1)C[C@@H](C)[C@H](OC)CN(C)C2=O	x	x	x	x	x	-8
C=CCSc1nnc(-c2ccc(Cl)cc2Cl)o1	-3	6	-1	86*	-3	4
CC(C)NC(=O)N1[C@H](CO)[C@H]2c3ccccc3N(C(=O)Nc3ccc(Cl)cc3)C[C@H]21	x	x	x	x	x	11
CC(=O)C1=C(C)NC(SCC(=O)c2ccc(Cl)cc2Cl)=C(C#N)C1c1ccco1 (stereo not given)	3	-1	x	9	5	7
C[C@H](CO)N1C[C@H](C)[C@@H](CN(C)C(=O)NC2CCCCC2)Oc2ccc(NS(=O)(=O)c3cn(C)cn3)cc2CC1=O	x	x	x	x	x	-1
O=C(CCn1c(=O)c2cccn2c2cccnc21)NCc1cccc(Cl)c1	1	3	10*	11	0	8
CCCOc1ccc(N2C(=O)CC(SCC(N)C(=O)OCC)C2=O)cc1 (stereo not given)	2	-1	-1	-4	0	1
C[C@H]1CN([C@@H](C)CO)C(=O)Cc2cc(NS(=O)(=O)c3cccs3)ccc2O[C@H]1CN(C)Cc1ccc(Cl)c(Cl)c1	x	x	x	x	x	7
COc1ccc(F)cc1-c1cc(C(=O)NC2CCCCC2)[nH]n1	-1	2	x	6	0	49*
C#CCOCCOCCOCCNc1nc(N2CCN(C(=O)[C@H](Cc3cc4ccccc4[nH]3)n3cc([C@@H](N)CC(C)C)nn3)CC2)nc(N2CCN(C(=O)[C@H](Cc3cc4ccccc4[nH]3)n3cc([C@@H](N)CC(C)C)nn3)CC2)n1	-3	x	-5	7	70*	11
COc1ccc(S(=O)(=O)N[C@@H]2CC[C@@H](CCn3cc(C(C)C)nn3)O[C@H]2CO)cc1	x	x	x	x	x	-4
O=C(NCCSc1ccccc1)c1ccc(Br)cc1	-13	1	0	0	-8	x
